In ChEMBL document CHEMBL4513142, “CO-ADD screening of Indiana University - Purdue University Indianapolis (USA) compounds”:
Values joined by “and” are separate entries in the source; they are usually repeats but may differ in a detail not shown here. Equal values may be shown once. Potency and affinity values are given separately.

Assays:
[1] = system: Klebsiella pneumoniae; settings: Concentration 32 ug.mL-1, ASSAY_TEST Inhibition of Bacterial Growth, detection method Absorption (OD600), MEDIA CAMHB, plate type 384well, NBS, CORNING #3640, time 18 hr
[2] = system: Candida albicans; settings: 32 ug/mL
[3] = system: Cryptococcus neoformans; settings: Concentration 32 ug.mL-1, ASSAY_TEST Inhibition of Fungal Growth, detection method Resazurin, Absorption (OD600-OD570), plate type 384well, NBS, CORNING #3640

| SMILES | Inhibition ([1]; 32 ug/mL) | Inhibition [2] | Inhibition ([3]; 32 ug/mL) | Inhibition [1] | Inhibition [3] |
| --- | --- | --- | --- | --- | --- |
| NC(Cc1ccc(F)cc1)C(=O)O.O=C(O)C(F)(F)F (stereo unspecified) | 1.77% and -4.38% | 1.28% and -0.06% | 6.08% and -8.37% |  |  |
| C[C@H](NC(=O)c1ccccc1Cl)C(=O)O | -1.23% and -3.38% | 4.87% and 8.5% | -5.22% and -11.03% |  |  |
| O=C(N[C@@H](Cc1ccccc1)C(=O)O)C1CCCCC1 | 1.14% and 5.62% |  | -13.27% and -11.08% |  |  |
| O=C(NC(CCCc1ccccc1)C(=O)O)c1cccc2ccccc12 (stereo unspecified) | 4.24% and 7.53% | 4.21% and 5.17% | -11.3% and -10.65% |  |  |
| COc1cc(C(=O)N[C@@H](CC(C)C)C(=O)O)ccc1O | 1.29% and 3.72% | 4.13% and 6.65% | -7.3% and -10.82% |  |  |
| CCCNC(=O)C(Cc1ccccc1C)NC(=O)c1ccc(C(F)(F)F)cc1 (stereo unspecified) |  | 0.78% |  | 12.54% | -3.03% |
| NC(Cc1cccc(F)c1)C(=O)O.O=C(O)C(F)(F)F (stereo unspecified) | 0.53% and 0.81% | 1.58% and 1.27% | -7.68% and -3.4% |  |  |
| O=C(Cc1cccc(Br)c1)N[C@@H](Cc1ccccc1)C(=O)O | 7.39% and -2.64% |  | -5.52% and -8.87% |  |  |
| NC(=O)[C@@H]1CCCN1C(=O)c1ccccn1 | 13.57% and 8.38% | 8.62% and 7.92% | -5.72% and -3.53% |  |  |
| [C-]#[N+]c1ccc(C(=O)NC(Cc2ccc(F)cc2)C(=O)NCCC)cc1 (stereo unspecified) |  | 5.24% |  | 14.12% | -1.72% |
| [C-]#[N+]c1ccc(C(=O)NC(CC=C)C(=O)NCCC)cc1 (stereo unspecified) |  | 3.05% |  | 4.31% | -8.98% |
